Compounds without any hit were thinned out: in the full panel of roughly 83,000, 20% have a hit.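 Activity criterion: percent growth below 10, measured after cells in 96-well plates were exposed to a single compound concentration for 48 hours.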 Activity calls are given as the source filed them.
Assays:
Assay in all cases: NCI-60 one-dose screen, 48 h (100 = growth as untreated, 0 = no growth, -100 = all killed)
Details in all cases: 10 µM unless noted
SR leukemia = tested on: SR leukemia
RPMI-8226 leukemia = tested on: RPMI-8226 leukemia
OVCAR-8 ovarian = tested on: OVCAR-8 ovarian
OVCAR-5 ovarian = tested on: OVCAR-5 ovarian
OVCAR-4 ovarian = tested on: OVCAR-4 ovarian
SK-OV-3 ovarian = tested on: SK-OV-3 ovarian
IGROV1 ovarian = tested on: IGROV1 ovarian
OVCAR-3 ovarian = tested on: OVCAR-3 ovarian
HS 578T breast = tested on: HS 578T breast
NCI/ADR-RES ovarian = tested on: NCI/ADR-RES ovarian

Measured: growth

COc1cc2c(cc1-c1c(C)noc1C)ncc1nc(CN3CCOCC3)n([C@H](C)COC(F)F)c12
inactive: SR leukemia 33.7% | RPMI-8226 leukemia 10.1% | OVCAR-8 ovarian 46.1% | OVCAR-5 ovarian 68.2% | OVCAR-4 ovarian 35.9% | IGROV1 ovarian 36.2% | OVCAR-3 ovarian 23.1% | HS 578T breast 30% | NCI/ADR-RES ovarian 40.8%
active: SK-OV-3 ovarian 7.42%

C=C(C)[C@@H]1CC[C@]2(C(=O)N3CCN(C)CC3)CC[C@]3(C)[C@H](CC[C@@H]4[C@@](C)(CCC(=O)O)[C@H](C(=C)C)CC[C@]43C)[C@@H]12
inactive: SR leukemia 56.9% | RPMI-8226 leukemia 58.6% | OVCAR-8 ovarian 88.9% | OVCAR-5 ovarian 111% | OVCAR-4 ovarian 97% | SK-OV-3 ovarian 89.6% | IGROV1 ovarian 104% | OVCAR-3 ovarian 88.8% | HS 578T breast 86.7% | NCI/ADR-RES ovarian 92.4%

COc1ccc(C2CC(c3ccccc3)=NN2C(=O)c2cc(OC)c(OC)c(OC)c2)cc1O (stereo not given)
inactive: SR leukemia 29.8% | OVCAR-8 ovarian 24.4% | OVCAR-5 ovarian 60.1% | OVCAR-4 ovarian 42% | SK-OV-3 ovarian 54.9% | OVCAR-3 ovarian 17% | HS 578T breast 23.5%
active: RPMI-8226 leukemia -20.5% | IGROV1 ovarian 3.37% | NCI/ADR-RES ovarian -11.9%

COc1ccc(C/C(C)=C(\c2ccc(Cl)cc2)c2ccc(OCCCN(C)C)cc2)cc1
active: SR leukemia -31.7% | RPMI-8226 leukemia -2.97%
inactive: OVCAR-8 ovarian 86.2% | OVCAR-5 ovarian 70.8% | OVCAR-4 ovarian 92.9% | SK-OV-3 ovarian 99.1% | IGROV1 ovarian 62.8% | OVCAR-3 ovarian 79.4% | HS 578T breast 75.6% | NCI/ADR-RES ovarian 88.7%

CC(C)C1C2=C(NCCN1C(=O)c1ccncc1)C(C)(C)N(Cc1ccccc1)C2=O (stereo not given)
inactive: SR leukemia 89.4% | RPMI-8226 leukemia 112% | OVCAR-8 ovarian 108% | OVCAR-5 ovarian 107% | OVCAR-4 ovarian 111% | SK-OV-3 ovarian 98.9% | IGROV1 ovarian 101% | OVCAR-3 ovarian 102% | HS 578T breast 109% | NCI/ADR-RES ovarian 99.4%

C=C1CC[C@@H]2C(C)(C)[C@H](O)CC[C@@]2(C)[C@@H]1COc1ccc2ccc(=O)oc2c1
inactive: SR leukemia 85.5% | OVCAR-8 ovarian 17% | OVCAR-5 ovarian 109% | OVCAR-4 ovarian 50.8% | SK-OV-3 ovarian 104% | IGROV1 ovarian 60.7% | OVCAR-3 ovarian 46.8% | HS 578T breast 69.8%
active: RPMI-8226 leukemia 6.64% | NCI/ADR-RES ovarian 5.04%

CCCCC#Cc1c(I)n(C2OC(CO[Si](C)(C)C(C)(C)C)C3OC(C)(C)OC32)c(=O)n(C(=O)c2ccccc2)c1=O (stereo not given)
inactive: OVCAR-8 ovarian 48.8% | OVCAR-5 ovarian 87.2% | OVCAR-4 ovarian 82.6% | SK-OV-3 ovarian 106% | IGROV1 ovarian 27.4% | HS 578T breast 12% | NCI/ADR-RES ovarian 74%
active: SR leukemia 5.85% | RPMI-8226 leukemia -55.2% | OVCAR-3 ovarian -59.7%

CC1(C)N=C(N)N=C(N)N1c1cc(Cl)ccc1Cl
inactive: SR leukemia 67% | RPMI-8226 leukemia 107% | OVCAR-8 ovarian 85.5% | OVCAR-5 ovarian 59.2% | OVCAR-4 ovarian 96.4% | SK-OV-3 ovarian 97.2% | IGROV1 ovarian 68.4% | OVCAR-3 ovarian 115% | HS 578T breast 101% | NCI/ADR-RES ovarian 67.8%

CNC(=O)Nc1ccc(-c2ccc3ncnc(Nc4cccc(Cl)c4)c3c2)cc1
inactive: SR leukemia 27.6% | RPMI-8226 leukemia 55.1% | OVCAR-8 ovarian 54.6% | OVCAR-5 ovarian 55.1% | OVCAR-4 ovarian 69.7% | SK-OV-3 ovarian 19.3% | IGROV1 ovarian 12.3% | OVCAR-3 ovarian 39.6% | HS 578T breast 46.5% | NCI/ADR-RES ovarian 57.6%

Cc1ccc(C(=O)c2ccc(CC(=O)N/N=C/c3cccc(O)c3O)n2C)cc1
inactive: RPMI-8226 leukemia 35.1% | OVCAR-8 ovarian 38.6% | OVCAR-5 ovarian 72.6% | OVCAR-4 ovarian 29.1% | SK-OV-3 ovarian 68% | IGROV1 ovarian 51.2% | OVCAR-3 ovarian 23.5% | HS 578T breast 87.4% | NCI/ADR-RES ovarian 19.2%
active: SR leukemia 8.86%

COc1ccc(Nc2ncc(C#N)c(NCCCNC(=O)C3CCC3)n2)cc1
inactive: SR leukemia 46.3% | RPMI-8226 leukemia 85.8% | OVCAR-8 ovarian 64% | OVCAR-5 ovarian 79.6% | OVCAR-4 ovarian 77.7% | SK-OV-3 ovarian 77.6% | IGROV1 ovarian 54.4% | OVCAR-3 ovarian 70.2% | HS 578T breast 47.7% | NCI/ADR-RES ovarian 83.1%

Cc1cccc(N=Nc2cccc(C)c2)c1
inactive: SR leukemia 108% | RPMI-8226 leukemia 110% | OVCAR-8 ovarian 103% | OVCAR-5 ovarian 94.2% | OVCAR-4 ovarian 107% | SK-OV-3 ovarian 106% | IGROV1 ovarian 102% | OVCAR-3 ovarian 113% | HS 578T breast 117% | NCI/ADR-RES ovarian 108%

Cc1sc2nc(NCCN)[nH]c(=O)c2c1C
inactive: SR leukemia 89.6% | RPMI-8226 leukemia 110% | OVCAR-8 ovarian 101% | OVCAR-5 ovarian 89.5% | OVCAR-4 ovarian 85.1% | SK-OV-3 ovarian 111% | IGROV1 ovarian 100% | OVCAR-3 ovarian 96.7% | HS 578T breast 88.7% | NCI/ADR-RES ovarian 94.8%

Cc1cc(C)c2c(c1)N(C)c1ncnc(-n3c(C)nc4cc(C)ccc43)c1CC2C (stereo not given)
active: NCI/ADR-RES ovarian 7.15%
inactive: SR leukemia 11.3% | RPMI-8226 leukemia 35% | OVCAR-8 ovarian 71.6% | OVCAR-5 ovarian 91.2% | OVCAR-4 ovarian 58.1% | SK-OV-3 ovarian 31.5% | IGROV1 ovarian 47.5% | OVCAR-3 ovarian 21.5% | HS 578T breast 40.9%
